From PubChem BioAssay AID504894 (National Center for Advancing Translational Sciences (NCATS), 2011)
Screen size: about 330,000 compounds; fewer than 10 were called active. Calls follow the shape of the dose curve; as a rule, active = well fitted activation curve with a large enough effect; inconclusive = small, poorly fitted or top-dose-only effect, or another doubt; inactive = no such curve, though single readings can be large or run the other way. Only a sample is shown. Square brackets hold non-standard residues; d marks the D form. Peptide text beside a SMILES is read from it. ξ: configuration not given here. Ac5c = NC1(C(=O)O)CCCC1; ξS = NC(CO)C(=O)O

Experiment: Activators of T cell receptors: qHTS campaign; also: % of control where 0% means no effect
Details: primary human leukocytes, anti-CD3, IL-2 HTRF, 48 h; series mostly up to 9.22 µM; activation of IL-2 secretion: at the top concentration
From the text: Normally activation of naive T cells requires two signals. 1. A signal through the T cell receptor (TCR) which provides antigen specificity to the response. 2. Signals through co-stimulatory molecules, which are necessary for proliferation, survival and cytokine production. In the absence of co-stimulatory signals T cells are not effectively activated, and may even be rendered anergic or unresponsive to subsequent signaling. This lack of costimulation has been shown in multiple model systems to be a major factor in the limited strength and effectiveness of anti-tumor T cell responses. The goal of this project is to identify small molecule compounds that will stimulate T cell activation in the presence of TCR signaling but in the absence of co-stimulatory signals, thereby allowing activation of naive T cells in the absence of co-stimulation. Identification of such compounds would have clear experimental and clinical applications in instances where desirable antigen-specific immune responses are not generated due to a lack of co-stimulation, for example in the generation of anti-tumor responses. In collaboration between the National Cancer Institute and NIH Chemical Genomics Center, a high-throughput amenable screen was developed to discover small molecules that co-stimulate and activate human T cell receptors. The screen will be carried out using a novel homogeneous time resolved fluorescence energy transfer (HTRF) assay to measure production of the cytokine IL-2 by activated T cells and will be tested against the NIH Molecular Libraries Small Molecule Repository (MLSMR). NIH Chemical Genomics Center [NCGC] NIH Molecular Libraries Probe Centers Network [MLPCN] MLPCN Grant: MH090820-01 Assay Submitter (PI): Richard Hodes, National Cancer Institute, NIH
Primary human leukocytes are incubated with a-CD3 beads and compounds for 48 hr. The amount of secreted IL-2 is then assayed with a HTRF IL-2 kit. The presence of IL-2 cytokine captures the detection reagents and brings the a-IL-2-K and a-IL-2-d2 into close proximity. Upon excitation with 320nm light, the europium cryptate is capable of transferring energy to acceptor molecules within close proximity, resulting in acceptor molecule emission at 665nm.

Activation of IL-2 secretion, inactive:
COc1ccc(S(=O)(=O)N2C[C@H]3CON(C)[C@H]3C[C@H]2c2cccc(Br)c2)cc1 0.192%
CC(C)c1cc(N=O)cc(C(C)C)c1O 0.896%
COC(=O)CC(CC(=O)OC)n1cccc1 5.57%
CCOc1ccc(/C=C(/C#N)c2nnc(N3CCOCC3)n2-c2ccccc2)cc1OC 14.1%
O=C(Cc1ccc(NC(=O)C2CCCN(C(=O)C3CCCCC3)C2)cc1)Nc1cccc(C(=O)N2CCCCC2)c1 (configuration not stated) -6.51%
Cc1[nH]c(N)nc(=S)c1CCCNc1ccccc1 -4.36%
CC(=NNC(=O)c1ccncc1)c1ccc(Cl)c(Cl)c1 0.449%
O=C(CCCCCCCC(=O)N1CCCCC1)N1CCCCC1 1.97%
NC(=O)C1(N2CCCC2)CCN(Cc2ccccc2)CC1 -0.103%
CCOc1cc(C(=O)N(Cc2ccccc2)c2ccc(C)cc2)ccc1OCC(=O)N1CCOCC1 -0.923%
CN(C(=O)c1ccc(NC(=O)Cc2cccc(NC(=O)C3CCN(C(=O)c4ccccc4)CC3)c2)cc1)C1CC1 0.0664%
COCC(=O)N(C)[C@H]1C[C@H]2c3cc(Oc4ccccc4C)ccc3CCN2C(=O)[C@H]1[C@H](C)O 8.09%
CCN(CC)S(=O)(=O)c1cccc(NC(=O)c2ccc(S(=O)(=O)N3CCCC3)cc2)c1 -28.5%
CCOC(=O)CCC(NC(=O)c1ccc(CNc2nc3cc(C(F)(F)F)ccc3nc2C(=O)OCC)cc1)C(=O)OCC (configuration not stated) -0.383%
N#CC1(Nc2ccc(-c3ccc(Cl)cc3)cc2)CCCC1 -4.8%
O=C(O)C(c1cccs1)C1(O)CCCCC1 (configuration not stated) 3.18%
COc1ccccc1NC(=O)N(O)C1(C#N)CCCCC1 -5.54%
CC(C)Cc1nnc(N)s1 -2.99%
Cn1c(N)cc(=O)n(C)c1=S 1.37%
CN1C(c2ccc(F)cc2)=CS/C1=C(/C#N)c1nnc2n1-c1ccccc1SC2 4.24%
COc1ccc2c(c1)c(=Cc1ccc(N(C)C)cc1)c1cc(-c3ccccc3)[n+](C)n12 -1.83%
O=C(Nc1cccc(Br)c1)C1CC(=O)N(C2CCCC2)C1 (configuration not stated) 7.06%
Cc1cc(OCCCC(=O)Nc2cc(S(=O)(=O)N3CCOCC3)ccc2N2CCOCC2)ccc1Cl -1.39%
Cc1cc(NC(=O)C(C)SCC(=O)Nc2cccc(S(=O)(=O)N3CCCCCC3)c2)no1 (configuration not stated) 0.672%
Oc1ccc(-c2nc3ccccc3nc2-c2ccc(O)cc2O)c(O)c1 -0.514%
CSCCC(NS(=O)(=O)c1ccc(C)cc1)C(=O)N(C)CC(=O)Nc1ccccc1Br (configuration not stated) -0.958%
CCCCN1CC(COc2ccccc2)Oc2cccc(F)c2S1(=O)=O (configuration not stated) 4.26%
CC(C)=CCc1ccc(O)c(=O)cc1C(C)C 12.1%
CC1(C)C(=O)CCC2(C)C1=CCC1C2C(=O)CC2(C)C1CCC2(O)C(=O)CO (configuration not stated) 0.234%
COC1=CC(=O)OC(C)(c2ccccc2)C1 (configuration not stated) -3.37%
O=C(NCC1CCCCC1)NCC1CCCCC1 -9.34%
Cc1ccc(NC(=O)C(C)OC(=O)C2CC3CCCC(C2)C3=O)cc1S(=O)(=O)N1CCOCC1 (configuration not stated) 6.86%
COc1ccc(CNC(=O)COC(=O)C2=Cc3ccccc3OC2)cc1 0.823%
COC1C(CO)OC(n2cnc3c(=S)nc(N)[nH]c32)C1O (configuration not stated) -2.7%
O=C(c1cccc(S(=O)(=O)N2CCCCCC2)c1)N1CCN(Cc2ccccc2)CC1 4.29%
O=C1NC(c2ccccc2)Cc2ccncc21 (configuration not stated) 1.23%
CN1CCOC1c1ccc(C2OCCN2C)cc1 (configuration not stated) 4%
CC1CCCN(C(=O)Cn2c(=O)oc3cc(S(=O)(=O)N4CCCCC4C)ccc32)C1 (configuration not stated) 1.25%
O=C(Cc1ccc(NC(=O)C2CCCN(C(=O)CCc3ccccc3)C2)cc1)Nc1ccc(C(=O)N2CCOCC2)cc1 (configuration not stated) 6.18%
CCOc1ccc(S(=O)(=O)N2CCN(C(=O)c3oc4ccccc4c3C)CC2)cc1 -1.99%
CN(C(=O)c1cccc(NC(=O)Cc2ccc(NC(=O)C3CCN(C(=O)C4CCCCC4)CC3)cc2)c1)C1CCC1 -2.83%
COc1cc2c(cc1OC)C1C(=O)c3cc(OS(C)(=O)=O)c(OC)cc3C1N(C)C2=O (configuration not stated) 18%
Nc1cc(=O)n(Cc2ccccc2)c(=O)n1Cc1ccccc1 1.08%
c1ccc(CNc2ncnc3[nH]ncc23)cc1 -0.266%
C[n+]1cccc(C(=O)O)c1 -1.15%
O=S(=O)(Cc1ccc(Cl)cc1Cl)c1ccc(Cl)cc1 -0.548%
CCOC(=O)[C@H]1[C@H]2COc3ccc(Br)cc3[C@@H]2N2C(=O)CN(C)C(=O)[C@@]12C -0.578%
O=[N+]([O-])c1cccc(C=NN=Cc2ccccc2O)c1 3.44%
O=C(Nc1ccc2ccccc2c1[N+](=O)[O-])c1ccccc1 2.49%
COc1ccc(NS(=O)(=O)c2ccc(N3CCOCC3)c(NC(=O)/C=C/C(=O)O)c2)cc1 -0.522%
Cc1nc2ccc(N)nc2nc1C 1.17%
CCOC(=O)C(CO)NC(=O)C1(NC(C)=O)CCCC1 (configuration not stated) (Ac-[Ac5c]-[ξS]-OEt) -9.89%
COc1ccc(N=C2C=CC(=O)O2)cc1 2.72%
C/C(=N\Nc1ccc(Cl)nn1)c1ccccc1O -4.92%
O=C(NNC(=O)c1ccc2ccccc2c1)c1ccc(Cl)cc1 3.64%
COC(=O)Cc1nc2c(N)nc(N)nc2[nH]c1=O 2.41%
CC(C)OC(=O)c1ccc(NCc2cc(O)ccc2O)cc1Cl -2.79%
Cc1cc([N+](=O)[O-])c(=O)[nH]c1C -6.49%
O=C(O)c1ccc(NN=CC2=C(N3CCOCC3)/C(=C/c3ccccc3)CC2)cc1 -1.53%
CCN1C[C@@H]2[C@@H]3C(=O)N(C)C(=O)[C@@H]3[C@](C)(C1=O)N2C(=O)c1ccccc1 1.71%
COc1ccc(Br)cc1/C=N/Nc1ccc(S(=O)(=O)Nc2ccccc2C(=O)O)cc1[N+](=O)[O-] -1.12%
O=C(Nc1c[nH]c(=O)[nH]c1=O)OCc1ccccc1 -1.09%
O=C(Nc1ccn(CCCNCc2ccc3[nH]ccc3c2)c(=O)n1)OCc1ccccc1 3.57%
CCCCNCCS(=O)(=O)NCc1ccccc1 -4.58%
COc1ccc2nc(N3C(=O)C(O)=C(C(=O)c4ccco4)C3c3ccco3)sc2c1 (configuration not stated) 1.73%
COc1ccc(C(CNC(=O)c2cccc(S(=O)(=O)Nc3ccc(Br)cc3)c2)N(C)C)cc1 (configuration not stated) -9.63%
CCCCC(=O)NC(c1ccc(OC)c(OC)c1)c1ccc2cccnc2c1O (configuration not stated) 3.02%
O=c1[nH]c(=S)[nH]c(O)c1/C=C1\C=Nc2ccccc21 -2.5%
O=C(O)C1C2C=CC(O2)C1C(=O)Nc1ccccn1 (configuration not stated) -9.44%
O=C(NCc1ccccc1)c1cccc(NC(=O)C2CCCCC2)c1 2.41%
O=C(NCCc1ccccc1)c1cccc(NC(=O)c2ccccc2)c1 1.8%
CCOc1ccc(CCNC(=O)COC(=O)C2CCN(S(=O)(=O)c3ccccc3)CC2)cc1OCC 3.13%
COc1ccc(-c2ccc3c(c2)[C@@H]2C[C@H](N(C)S(=O)(=O)c4ccccc4)[C@H]([C@H](C)O)C(=O)N2CC3)cc1 -1.04%
Oc1c(CN2CCOCC2)ccc(CN2CCOCC2)c1O -4.54%
COc1ccc(C2NCCCC2c2ccccc2)cc1 (configuration not stated) -1.89%
O=C(NN=Cc1ccccc1)c1ccccc1 0.412%
CCC1(C)COC(c2ccc(OC)c(OC)c2)OC1 (configuration not stated) 1.82%
Cc1ccccc1N1CCN(C(=O)c2cccnc2)CC1 5.77%
CSCCC(NC(=O)COc1ccccc1)C(=O)N1CCN(c2cccc(C(F)(F)F)c2)CC1 (configuration not stated) -6.34%
O=S1(=O)CCOC[C@H](Cc2ccccc2)N1Cc1ccccc1Br -2.37%
CC(Nc1ccc([N+](=O)[O-])cc1[N+](=O)[O-])c1ccccc1 (configuration not stated) 3.61%
NN=C(NN=Cc1ccccc1)c1ccccc1 8.09%
Cn1c(=S)sc2ccc3ccccc3c21 -8.56%
Nc1ncnc2c1cnn2C1CC(O)C(CO)O1 (configuration not stated) 5.52%
COc1ccc(CS(=O)/C(Cl)=C(/Cl)C(=O)Nc2ccc(OC)nc2)cc1 (configuration not stated) 3.3%
N=C1c2ccccc2-c2ccccc21 3.58%
C/C(=N\Nc1ccccc1)c1cccs1 -2.99%
CCCCCCCCNS(=O)(=O)CCNC1CCCCC1 -0.0999%
O=S1(=O)CSCS(=O)(=O)C1 -5.1%
Cc1ccc(SCC(=O)N2CCN(c3ccc(F)cc3)CC2)cc1 -7.83%
Cc1nc(Nc2ccccc2C)c2cnn(C)c2n1 2.43%
COc1ccc(NC(=O)/C(N=Nc2cccc(S(=O)(=O)Nc3ccc(SC(F)F)cc3)c2)=C(\C)O)cc1 -4.11%
O=C1CC[C@@H]2CC3(C[C@@H]4CCN1[C@H]24)Nc1cc([N+](=O)[O-])ccc1NC3=NC1CCCCC1 (some centres not stated) -5.47%
N#CC1=C(N)Oc2cc(N)ccc2C1c1ccccc1 (configuration not stated) 4.31%
CN(CCc1ccccc1)C(=O)c1cccc(NC(=O)Cc2cccc(NC(=O)C3CCCN(C(=O)C4CCC4)C3)c2)c1 (configuration not stated) -4.22%
COc1ccc(Nc2ccc3ccccc3c2)cc1 2.88%
COC1=NC2=NCCN2C(OC)=N1 -0.648%
